# T1: NR2C1 355-603 Hormone_recep (domain begin residue: 355, domain end residue: 603), P13056
# T1 chain: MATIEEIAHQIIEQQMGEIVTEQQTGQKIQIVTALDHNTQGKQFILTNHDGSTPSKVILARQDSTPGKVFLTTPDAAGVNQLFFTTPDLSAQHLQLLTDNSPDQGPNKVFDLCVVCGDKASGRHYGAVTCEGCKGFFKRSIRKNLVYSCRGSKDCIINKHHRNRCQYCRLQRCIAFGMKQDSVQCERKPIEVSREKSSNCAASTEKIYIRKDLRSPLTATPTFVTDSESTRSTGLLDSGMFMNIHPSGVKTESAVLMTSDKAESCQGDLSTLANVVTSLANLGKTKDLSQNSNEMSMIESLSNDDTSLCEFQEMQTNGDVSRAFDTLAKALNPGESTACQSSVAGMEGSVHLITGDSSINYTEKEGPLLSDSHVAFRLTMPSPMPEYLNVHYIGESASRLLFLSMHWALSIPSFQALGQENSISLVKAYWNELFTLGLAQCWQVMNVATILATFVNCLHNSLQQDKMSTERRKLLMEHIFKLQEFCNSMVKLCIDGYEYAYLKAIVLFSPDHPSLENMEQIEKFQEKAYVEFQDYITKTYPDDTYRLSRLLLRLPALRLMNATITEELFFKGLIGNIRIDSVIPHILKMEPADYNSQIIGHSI
# T2: NR1H4 256-474 Hormone_recep (domain begin residue: 256, domain end residue: 474), Q96RI1
# T2 chain: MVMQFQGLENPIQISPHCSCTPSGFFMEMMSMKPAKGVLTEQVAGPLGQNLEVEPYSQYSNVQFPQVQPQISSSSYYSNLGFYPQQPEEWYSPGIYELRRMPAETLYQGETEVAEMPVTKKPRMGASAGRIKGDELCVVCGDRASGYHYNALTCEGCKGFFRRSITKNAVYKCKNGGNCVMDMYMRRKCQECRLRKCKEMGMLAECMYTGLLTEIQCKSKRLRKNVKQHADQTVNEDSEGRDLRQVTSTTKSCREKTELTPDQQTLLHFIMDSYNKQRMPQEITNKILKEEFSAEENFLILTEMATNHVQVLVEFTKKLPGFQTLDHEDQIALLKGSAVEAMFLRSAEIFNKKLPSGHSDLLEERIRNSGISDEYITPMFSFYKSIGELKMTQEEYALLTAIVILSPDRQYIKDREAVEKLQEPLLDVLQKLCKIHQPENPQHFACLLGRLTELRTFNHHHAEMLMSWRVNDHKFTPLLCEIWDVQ
# T3: NR1H3 204-447 Hormone_recep (domain begin residue: 204, domain end residue: 447), Q13133
# T3 chain: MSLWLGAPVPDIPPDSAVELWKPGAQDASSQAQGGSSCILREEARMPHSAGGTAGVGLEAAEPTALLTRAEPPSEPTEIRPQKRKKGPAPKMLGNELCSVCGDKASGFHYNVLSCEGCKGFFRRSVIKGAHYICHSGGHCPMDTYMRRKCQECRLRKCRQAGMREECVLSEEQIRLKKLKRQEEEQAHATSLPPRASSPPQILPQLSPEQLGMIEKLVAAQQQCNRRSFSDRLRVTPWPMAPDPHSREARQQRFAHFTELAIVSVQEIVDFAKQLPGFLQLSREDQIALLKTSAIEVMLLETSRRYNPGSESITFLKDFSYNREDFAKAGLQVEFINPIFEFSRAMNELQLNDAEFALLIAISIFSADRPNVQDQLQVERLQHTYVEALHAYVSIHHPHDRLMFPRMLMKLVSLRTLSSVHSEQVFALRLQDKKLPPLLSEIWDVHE
# T4: NR4A2 327-598 Hormone_recep (domain begin residue: 327, domain end residue: 598), P43354
# T4 chain: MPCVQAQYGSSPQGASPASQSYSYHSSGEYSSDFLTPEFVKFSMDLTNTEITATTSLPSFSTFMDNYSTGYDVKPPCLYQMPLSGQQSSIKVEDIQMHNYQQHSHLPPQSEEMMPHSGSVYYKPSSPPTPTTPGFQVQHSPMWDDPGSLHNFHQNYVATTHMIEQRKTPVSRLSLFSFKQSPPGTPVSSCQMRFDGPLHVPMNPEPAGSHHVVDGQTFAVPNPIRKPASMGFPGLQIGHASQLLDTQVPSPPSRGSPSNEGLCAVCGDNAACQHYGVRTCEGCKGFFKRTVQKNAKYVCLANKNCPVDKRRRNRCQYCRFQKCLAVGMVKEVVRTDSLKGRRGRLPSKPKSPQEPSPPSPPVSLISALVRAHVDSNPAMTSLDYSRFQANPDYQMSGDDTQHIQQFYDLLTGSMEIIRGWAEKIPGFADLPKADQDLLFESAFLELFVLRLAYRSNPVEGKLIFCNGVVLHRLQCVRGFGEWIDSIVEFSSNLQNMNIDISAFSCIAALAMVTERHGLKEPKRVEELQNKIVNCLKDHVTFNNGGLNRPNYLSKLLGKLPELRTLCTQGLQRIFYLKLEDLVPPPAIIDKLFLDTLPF
# T5: NR4A3 356-626 Hormone_recep (domain begin residue: 356, domain end residue: 626), Q92570
# T5 chain: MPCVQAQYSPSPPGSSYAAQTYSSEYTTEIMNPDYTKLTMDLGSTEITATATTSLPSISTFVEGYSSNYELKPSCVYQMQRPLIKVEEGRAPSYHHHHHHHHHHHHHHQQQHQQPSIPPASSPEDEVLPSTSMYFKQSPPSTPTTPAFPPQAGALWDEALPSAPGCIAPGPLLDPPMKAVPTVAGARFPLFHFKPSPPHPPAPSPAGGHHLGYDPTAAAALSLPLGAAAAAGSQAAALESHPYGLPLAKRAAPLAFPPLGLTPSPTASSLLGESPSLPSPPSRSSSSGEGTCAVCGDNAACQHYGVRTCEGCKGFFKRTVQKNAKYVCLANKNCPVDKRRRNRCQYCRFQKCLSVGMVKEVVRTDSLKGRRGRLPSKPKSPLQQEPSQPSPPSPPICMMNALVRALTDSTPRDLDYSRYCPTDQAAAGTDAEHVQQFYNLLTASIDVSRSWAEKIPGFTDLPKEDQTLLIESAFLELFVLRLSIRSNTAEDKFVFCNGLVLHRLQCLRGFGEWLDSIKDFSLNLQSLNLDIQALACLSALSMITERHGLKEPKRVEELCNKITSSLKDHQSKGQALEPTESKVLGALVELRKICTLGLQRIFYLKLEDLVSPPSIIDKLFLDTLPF
# T6: NXT1 1-140 NTF2 (domain begin residue: 1, domain end residue: 140), Q9UKK6
# T6 chain: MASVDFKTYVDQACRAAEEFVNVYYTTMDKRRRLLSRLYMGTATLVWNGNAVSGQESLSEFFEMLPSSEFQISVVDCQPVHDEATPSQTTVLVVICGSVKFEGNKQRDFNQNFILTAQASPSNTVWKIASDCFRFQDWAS
# T7: NUP98 730-880 Nucleoporin2 (domain begin residue: 730, domain end residue: 880), P52948
# T7 chain: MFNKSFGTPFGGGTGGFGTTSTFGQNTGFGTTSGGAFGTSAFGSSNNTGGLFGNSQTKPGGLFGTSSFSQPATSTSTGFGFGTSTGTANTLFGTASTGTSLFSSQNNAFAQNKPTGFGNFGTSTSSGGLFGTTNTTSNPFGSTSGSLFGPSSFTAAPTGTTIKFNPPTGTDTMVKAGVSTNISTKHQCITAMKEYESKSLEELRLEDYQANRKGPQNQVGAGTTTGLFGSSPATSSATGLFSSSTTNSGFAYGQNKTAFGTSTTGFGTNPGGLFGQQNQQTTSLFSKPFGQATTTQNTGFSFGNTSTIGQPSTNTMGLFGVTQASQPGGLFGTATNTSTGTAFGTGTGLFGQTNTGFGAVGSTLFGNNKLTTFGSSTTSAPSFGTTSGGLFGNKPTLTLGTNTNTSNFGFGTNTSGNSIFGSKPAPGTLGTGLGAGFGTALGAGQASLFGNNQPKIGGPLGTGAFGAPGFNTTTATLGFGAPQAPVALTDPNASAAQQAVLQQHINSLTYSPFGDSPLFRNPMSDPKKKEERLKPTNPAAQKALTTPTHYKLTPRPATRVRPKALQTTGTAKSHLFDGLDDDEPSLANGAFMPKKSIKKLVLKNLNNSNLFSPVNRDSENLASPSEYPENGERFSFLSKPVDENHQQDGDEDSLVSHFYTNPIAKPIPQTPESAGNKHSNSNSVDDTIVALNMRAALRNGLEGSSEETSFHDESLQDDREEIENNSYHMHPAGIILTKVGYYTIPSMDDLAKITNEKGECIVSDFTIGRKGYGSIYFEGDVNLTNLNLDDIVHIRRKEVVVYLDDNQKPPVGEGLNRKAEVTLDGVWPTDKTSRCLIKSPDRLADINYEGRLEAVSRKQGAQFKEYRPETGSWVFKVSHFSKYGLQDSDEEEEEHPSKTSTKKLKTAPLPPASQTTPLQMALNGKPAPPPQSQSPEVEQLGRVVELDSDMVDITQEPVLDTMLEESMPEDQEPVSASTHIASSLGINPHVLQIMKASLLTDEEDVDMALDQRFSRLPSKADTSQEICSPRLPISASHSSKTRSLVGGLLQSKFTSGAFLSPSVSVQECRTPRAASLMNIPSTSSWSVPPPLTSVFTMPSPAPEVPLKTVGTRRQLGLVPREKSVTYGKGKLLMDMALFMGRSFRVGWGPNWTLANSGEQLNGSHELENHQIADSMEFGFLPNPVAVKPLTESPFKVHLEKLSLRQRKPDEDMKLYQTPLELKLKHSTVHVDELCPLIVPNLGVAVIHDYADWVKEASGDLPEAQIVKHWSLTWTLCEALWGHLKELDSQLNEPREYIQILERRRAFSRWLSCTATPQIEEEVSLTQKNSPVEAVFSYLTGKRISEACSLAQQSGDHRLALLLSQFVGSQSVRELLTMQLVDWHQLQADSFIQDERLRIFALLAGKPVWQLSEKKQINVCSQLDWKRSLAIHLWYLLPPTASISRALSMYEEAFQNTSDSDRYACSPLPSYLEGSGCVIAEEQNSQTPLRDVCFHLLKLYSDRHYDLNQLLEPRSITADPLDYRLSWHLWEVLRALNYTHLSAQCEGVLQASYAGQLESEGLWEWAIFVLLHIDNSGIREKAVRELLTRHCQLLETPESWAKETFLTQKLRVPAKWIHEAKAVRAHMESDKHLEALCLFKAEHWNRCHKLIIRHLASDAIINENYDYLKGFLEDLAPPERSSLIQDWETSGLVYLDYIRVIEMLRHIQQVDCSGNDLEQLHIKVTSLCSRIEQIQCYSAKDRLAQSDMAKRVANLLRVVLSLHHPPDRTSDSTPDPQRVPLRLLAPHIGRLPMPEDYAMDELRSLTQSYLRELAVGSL
# Tests used:
# Assay in all cases: phage ELISA signal ratio (GST-PRM binding over GST background); higher = stronger binding of peptide-phage to the PRM
# [1] = target: T1, NR2C1 355-603 Hormone_recep (domain …
# Summary of the method: (§1)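 Five rounds of selection were carried out against human peptide recognition domains fused to the C-terminus of glutathione S-transferase (GST) and expressed in 96-well plates. The M13 phage library presented randomized hexadecapeptides, cysteine-free and glycine-flanked, on the gene-8 major coat protein. For each value, the phage ELISA signal on the GST-domain fusion was divided by the signal on GST alone.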
# [2] = target: T2, NR1H4 256-474 Hormone_recep (domain …
# Summary of the method: as §1
# [3] = target: T3, NR1H3 204-447 Hormone_recep (domain …
# Summary of the method: as §1
# [4] = target: T4, NR4A2 327-598 Hormone_recep (domain …
# Summary of the method: as §1
# [5] = target: PABPC1 544-623 PABP (domain begin residue: 544, domain end residue: 623)
# Summary of the method: as §1
# [6] = target: NXF1 565-619 TAP_C (domain begin residue: 565, domain end residue: 619)
# Summary of the method: as §1
# [7] = target: NR5A2 297-541 Hormone_recep (domain begin residue: 297, domain end residue: 541), O00482
# Summary of the method: as §1
# [8] = target: NXF1 203-359 LRR_1 (domain begin residue: 203, domain end residue: 359)
# Summary of the method: as §1
# [9] = target: T5, NR4A3 356-626 Hormone_recep (domain …
# Summary of the method: as §1
# [10] = target: T6, NXT1 1-140 NTF2 (domain begin residue: …
# Summary of the method: as §1
# [11] = target: T7, NUP98 730-880 Nucleoporin2 (domain …
# Summary of the method: as §1
# [12] = target: NR5A1 221-461 Hormone_recep (domain begin residue: 221, domain end residue: 461), Q13285
# Summary of the method: as §1
# Chain of NR5A1 221-461 Hormone_recep (domain begin residue: 221, domain end residue: 461), Q13285 (Q13285 whole entry): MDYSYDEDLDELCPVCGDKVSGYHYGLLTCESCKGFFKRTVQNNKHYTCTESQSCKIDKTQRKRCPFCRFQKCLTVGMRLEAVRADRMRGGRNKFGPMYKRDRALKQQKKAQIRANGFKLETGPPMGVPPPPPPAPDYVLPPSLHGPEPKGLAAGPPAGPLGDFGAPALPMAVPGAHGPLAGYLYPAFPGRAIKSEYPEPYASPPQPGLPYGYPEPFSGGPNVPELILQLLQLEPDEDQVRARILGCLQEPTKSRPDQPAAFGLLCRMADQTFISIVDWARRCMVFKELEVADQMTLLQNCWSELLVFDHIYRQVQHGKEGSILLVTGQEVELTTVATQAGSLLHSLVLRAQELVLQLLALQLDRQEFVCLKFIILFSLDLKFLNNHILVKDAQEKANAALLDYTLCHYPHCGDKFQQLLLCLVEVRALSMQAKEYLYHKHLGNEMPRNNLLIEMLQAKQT
# Chain of NR5A2 297-541 Hormone_recep (domain begin residue: 297, domain end residue: 541), O00482 (O00482 whole entry): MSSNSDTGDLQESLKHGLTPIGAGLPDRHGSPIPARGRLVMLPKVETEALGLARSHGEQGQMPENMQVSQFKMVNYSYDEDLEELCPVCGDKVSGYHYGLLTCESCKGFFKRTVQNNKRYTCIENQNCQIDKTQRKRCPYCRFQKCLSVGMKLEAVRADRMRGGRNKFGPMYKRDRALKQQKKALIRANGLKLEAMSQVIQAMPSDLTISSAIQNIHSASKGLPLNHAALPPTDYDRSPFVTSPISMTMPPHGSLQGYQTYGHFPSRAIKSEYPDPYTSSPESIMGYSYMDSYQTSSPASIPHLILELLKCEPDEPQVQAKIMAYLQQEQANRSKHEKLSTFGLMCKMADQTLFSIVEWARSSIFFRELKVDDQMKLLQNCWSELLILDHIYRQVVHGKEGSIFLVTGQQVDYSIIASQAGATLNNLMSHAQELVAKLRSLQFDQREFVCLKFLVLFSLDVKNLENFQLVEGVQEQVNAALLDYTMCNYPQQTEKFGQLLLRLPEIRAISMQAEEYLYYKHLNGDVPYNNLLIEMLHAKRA
binder,measurement,setting,value
NQWGPYWSFSFVPMDW,phage ELISA signal ratio,[1],8.51
WQEWLDYTVESQYTLV,phage ELISA signal ratio,[2],7.27
TELPPLPYAWQDYAHW,phage ELISA signal ratio,[1],24.8
DYPEVEWLTQQWDFWS,phage ELISA signal ratio,[3],17
LNDSEQWFTWAYKYVD,phage ELISA signal ratio,[4],9.75
GWSPWYEGRGVDWMTW,phage ELISA signal ratio,[4],5.78
QWSVEPWWHEMVIQGI,phage ELISA signal ratio,[4],24.1
LPGEYNMMEWRQAVMG,phage ELISA signal ratio,[5],3.49
YPIEQFSFDIWDQMVE,phage ELISA signal ratio,[6],12
QQAQPRWWSMVLQHEW,phage ELISA signal ratio,[7],4.92
SHDMYEMIMWFFYQTE,phage ELISA signal ratio,[4],14.5
KPVPSFWVDWHVQAMT,phage ELISA signal ratio,[5],20.9
FEMLWREHMEKFDVEV,phage ELISA signal ratio,[8],28.4
QTMQRQWLDILLSLEL,phage ELISA signal ratio,[4],20.2
TMSLWPSSWDIITLNS,phage ELISA signal ratio,[4],15
QQEPWWWMDWDFQQAE,phage ELISA signal ratio,[9],4.47
QYNFLWEHLVQPRPAT,phage ELISA signal ratio,[10],16.1
LAFGEWLDKEIGLAYF,phage ELISA signal ratio,[2],14.3
GYGWEELPPIMTVAPD,phage ELISA signal ratio,[11],23.2
PNFEDYWRTAEQWHQP,phage ELISA signal ratio,[8],25.4
EIEEFSFTWQPEWEVR,phage ELISA signal ratio,[6],8.54
QGWMPWDPQDLDWWVG,phage ELISA signal ratio,[11],7.31
WFGWDAQMTEQEDELW,phage ELISA signal ratio,[11],5.91
QEWQAWMLSMEEGEMM,phage ELISA signal ratio,[3],15.5
FENYWKGYQEVPLESR,phage ELISA signal ratio,[8],18.9
PYHDSWFYWPGLTEGV,phage ELISA signal ratio,[12],5.49
EFINFTWMEAMGTPNS,phage ELISA signal ratio,[6],13.2
VVQIEGFDFQWKPEWF,phage ELISA signal ratio,[6],13.2
AFKQLMFHVIGEEYSV,phage ELISA signal ratio,[4],30.5

# — the supplement of paper PMC7724964
